From PubChem BioAssay (Tox21) come the findings set out here.

Assay [1] in a line: qHTS assay to identify small molecule agonists of the TGF-beta/Smad signaling pathway (AID 1346859; active = well fitted activation curve with a large enough effect in the signal ratio in the repeat runs, not every such curve was filed as active; the % refers to the signal ratio; also: series mostly up to about 77 µM). An outline of the steps:
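HEK 293T cells stably carrying a beta-lactamase reporter driven by the Smad binding element were seeded overnight, exposed to DMSO-dissolved compounds for 5 hr at 37 C, 5% CO2, then loaded with FRET substrate for 2 hr at room temperature.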
(qHTS replaces the single test concentration by a dilution series.)

Assay [2] addresses Thyrotropin-releasing hormone receptor (Homo sapiens) (UniProt P34981). Kind of assay: qHTS assay to identify small molecule antagonists of the thyrotropin-releasing hormone receptor (TRHR) signaling pathway (AID 1346877; active = well fitted inhibition curve with a large enough effect in the repeat runs, not every such curve was filed as active; also: series mostly up to about 51 µM). An outline of the steps: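 Antagonism is measured as suppression of the calcium response to 1 nM TRH in TRHR-HEK293 cells that have been dye-loaded for 2 h at 37 °C after overnight plating. Each compound is tested at 15 concentrations in triplicate.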

Assay [3] shares this target. The assay can be described thus: qHTS assay to identify small molecule agonists of the thyrotropin-releasing hormone receptor (TRHR) signaling pathway (AID 1346891; calls by dose curve; also: series mostly up to about 58 µM). In outline: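 TRHR-expressing HEK293 cells were plated 18 h at 37 °C/5% CO2, loaded with calcium dye 2 h at 37 °C, then given compound in DMSO; fluorescence was read kinetically for 3 min at 1 s intervals.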

Assay [4] in a line: Human pregnane X receptor (PXR) small molecule agonists, qHTS cell viability counter screen (AID 1346977). Also: nearly all actives have a fitted effect of over 50% in size. In outline:
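PXR-Luc HepG2 cells in medium with 5% charcoal-stripped FBS were pre-incubated 5hr, then exposed to compounds for 24hr at 37C. Viability was read in the same wells by CellTiter-Fluor fluorescence, reagent added after 23hr with a 1hr incubation.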

The nature of assay [5]: Caspase-3/7 induction in HepG2 cells by small molecules, qHTS assay (AID 1346978). Also: nearly all actives have a fitted effect of over 15% in size. An outline of the steps:
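Wild-type HepG2 cells, 2,000/well, settled 5 hr at 37 C and 5% CO2, then compound-treated for 17 hr; caspase-3/7 activity read by luminescent Caspase-Glo 3/7 after 30 min at room temperature.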

A short description of assay [6]: Caspase-3/7 induction in CHO-K1 cells by small molecules, qHTS cell viability counter screen (AID 1346979). Also: nearly all actives have a fitted effect of over 35% in size. An outline of the steps: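 Wild-type CHO-K1 cells were seeded at 1,500 per well, rested 5hr at 37 C, then exposed to compounds in DMSO. After 16hr, CellTiter-Fluor reagent was added and fluorescence read 1hr later as the viability measure.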
The nature of assay [7]: Caspase-3/7 induction in CHO-K1 cells by small molecules, qHTS assay (AID 1346980). Also: nearly all actives have a fitted effect of over 15% in size. An outline of the steps:
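Wild-type CHO-K1 cells exposed to compounds for 17hr at 37 C, 5% CO2. Caspase-3/7 activity then measured by Caspase-Glo 3/7 luminescence after 30min at room temperature.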

Assay [8] can be described thus: Caspase-3/7 induction in HepG2 cells by small molecules, qHTS cell viability counter screen (AID 1346981). Also: series mostly up to about 92 µM; nearly all actives have a fitted effect of over 30% in size. In outline: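 Cell viability is measured as a cytotoxicity counter screen alongside the Caspase-Glo 3/7 readout in identical wells. Wild-type HepG2 cells are treated with test compounds for 16 hr at 37 C before CellTiter-Fluor addition and a 1-hr incubation.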

Assay [9] has as its target Nuclear receptor subfamily 1 group I member 2 (Homo sapiens) (UniProt O75469). Kind of assay: Human pregnane X receptor (PXR) small molecule agonists, qHTS assay (AID 1346982). Also: nearly all actives have a fitted effect of over 35% in size. Also: potency is read from the fitted curve at half-maximal effect. In outline:
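Cells: HepG2 stably carrying PXR-Luc. Medium held 5% charcoal-stripped FBS. Compounds in DMSO added after 5 hr plating, incubated 24 hr, then luminescence quantified with ONE-Glo.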

The target of assay [10] is Nuclear receptor subfamily 1 group I member 2 (Rattus norvegicus) (UniProt Q9R1A7). The assay can be described thus: Rat pregnane X receptor (rPXR) activation by small molecules, qHTS assay (AID 1346983). Also: nearly all actives have a fitted effect of over 20% in size. Conditions: rPXR luciferase reporter cells, One-Glo luminescence, 24 h; max activation: stronger effect = higher value. An outline of the steps:
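Cell-based rPXR activation assay: rPXR cells, 2,000 per well, rested 5hr at 37 C, then exposed to compounds in DMSO for 24 hr at 37 C. Luciferase activity read by One-Glo luminescence after 30 min at room temperature.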

Unmarked numbers belong to inactive results. Records with an inconclusive call do not appear. Active and inactive are the calls of the source. Unless noted, calls follow the shape of the dose curve; as a rule, active = well fitted curve in the direction sought with a large enough effect in the repeat runs; inconclusive = weak or mixed curves; inactive = no such curve, though single readings can be large; an effect the other way counts as inactive or inconclusive. Non-standard residues stand in square brackets, D forms with d. Residues, ends and D or L forms follow the SMILES beside them. *: point of attachment. Sta = CC(C)C[C@H](N)[C@@H](O)CC(=O)O; Isovaleryl = CC(C)CC(=O)*
% is scaled to controls: 0 for no effect and ±100 for the full control effect.

Chain of Thyrotropin-releasing hormone receptor (Homo sapiens) (P34981 whole entry, looked up): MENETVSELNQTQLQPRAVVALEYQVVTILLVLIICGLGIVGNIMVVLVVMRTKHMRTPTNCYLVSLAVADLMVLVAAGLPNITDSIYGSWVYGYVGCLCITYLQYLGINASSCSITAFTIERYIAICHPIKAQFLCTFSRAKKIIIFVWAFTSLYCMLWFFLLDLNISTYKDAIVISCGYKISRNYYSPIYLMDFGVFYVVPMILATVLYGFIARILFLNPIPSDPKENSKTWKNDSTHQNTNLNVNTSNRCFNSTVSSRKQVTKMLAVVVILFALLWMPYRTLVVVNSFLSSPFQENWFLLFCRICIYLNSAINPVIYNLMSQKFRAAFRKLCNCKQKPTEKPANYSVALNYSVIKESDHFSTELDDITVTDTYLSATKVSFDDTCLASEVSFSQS
Chain of Nuclear receptor subfamily 1 group I member 2 (Rattus norvegicus) (Q9R1A7 whole entry, looked up): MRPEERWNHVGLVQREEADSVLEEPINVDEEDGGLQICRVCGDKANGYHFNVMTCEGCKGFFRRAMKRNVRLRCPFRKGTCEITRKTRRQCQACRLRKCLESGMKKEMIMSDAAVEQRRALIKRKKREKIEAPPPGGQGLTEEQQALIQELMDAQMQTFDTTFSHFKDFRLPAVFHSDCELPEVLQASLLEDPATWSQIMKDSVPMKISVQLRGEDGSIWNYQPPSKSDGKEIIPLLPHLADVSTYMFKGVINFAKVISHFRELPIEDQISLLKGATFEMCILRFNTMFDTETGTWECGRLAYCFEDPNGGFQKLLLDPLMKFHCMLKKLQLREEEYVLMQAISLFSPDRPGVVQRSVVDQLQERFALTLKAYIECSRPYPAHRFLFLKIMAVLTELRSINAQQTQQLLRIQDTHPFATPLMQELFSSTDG
Chain of Nuclear receptor subfamily 1 group I member 2 (Homo sapiens) (O75469 whole entry, looked up): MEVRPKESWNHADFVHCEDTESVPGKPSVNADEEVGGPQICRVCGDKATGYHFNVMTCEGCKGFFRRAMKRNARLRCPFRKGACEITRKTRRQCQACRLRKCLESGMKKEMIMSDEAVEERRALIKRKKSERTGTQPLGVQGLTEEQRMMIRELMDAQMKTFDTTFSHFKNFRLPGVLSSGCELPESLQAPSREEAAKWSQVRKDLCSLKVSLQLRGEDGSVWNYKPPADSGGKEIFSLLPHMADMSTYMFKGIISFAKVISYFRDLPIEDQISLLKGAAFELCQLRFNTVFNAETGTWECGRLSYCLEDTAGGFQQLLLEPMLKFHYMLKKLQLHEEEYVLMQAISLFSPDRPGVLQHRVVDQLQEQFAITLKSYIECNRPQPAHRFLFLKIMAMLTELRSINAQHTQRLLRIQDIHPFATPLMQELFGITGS

For the molecule `CC(C)CC(=O)N[C@H](C(=O)N[C@H](C(=O)N[C@@H](CC(C)C)[C@@H](O)CC(=O)N[C@@H](C)C(=O)N[C@@H](CC(C)C)[C@@H](O)CC(=O)O)C(C)C)C(C)C` (Isovaleryl-VV[Sta]A[Sta]-OH), the call in assay [1], in assay [2], in [4], in assay [5], in assay [7] and in [8] was inactive. Also, the Potency result in assay [3], in assay [6] and in [9] was “inactive” each time. The max activation in assay [10] is -4.42%.
With `Cc1ccccc1OCC(=O)O`, the molecule was called inactive in assay [1], in [2], in assay [4], in [5], in [7] and in assay [8]. Besides, the Potency entry in [3], in [6] and in assay [9] was “inactive” throughout.
In the case of `CCC(C)SSC(C)CC` (centres undefined), the outcome in assay [1], in assay [2], in assay [4], in [5], in [7] and in [8] was inactive. In addition, the Potency result in assay [3], in assay [6] and in assay [9] was “inactive” each time.
Take `CSC(=O)c1cccc2nnsc12`: the outcome in [1], in [2], in assay [4], in assay [5], in assay [7] and in assay [8] was inactive. Moreover, the Potency result in assay [3], in [6] and in assay [9] was “inactive” each time.
For the molecule `CC(C)(C)OC(=O)c1ccccc1C(=O)O`, the call in [1], in [2], in [4], in assay [5], in [7] and in [8] was inactive. In addition, the Potency result in [3], in assay [6] and in assay [9] was “inactive” each time.
With `O=C1Nc2ccccc2C1=O`, the molecule was called inactive in assay [1], in assay [2], in assay [4], in assay [5], in assay [7] and in assay [8]. The Potency entry in [3], in assay [6] and in assay [9] was “inactive” throughout.
Consider `CN(C)CCCN(C)C`, for which the figures for the activation in assay [1], in assay [3] and in assay [9] were -1.23% [at 6.97 µM], -0.372% [at 5.23 µM] and 5.88% [at 8.39 µM], respectively. Also, the activity, negative = inhibition in assay [2] is -3.47% [at 4.65 µM]. Also, the activity change, negative = cytotoxicity in assay [4] was 11.9% [at 8.39 µM]; in assay [6], 2.18% [at 8.39 µM]; in assay [8], 6.58% [at 8.39 µM]. Also, the caspase activation in assay [5] is 0.348% [at 8.39 µM]. Also, the caspase-3/7 activation in assay [7] was 1.46% [at 8.39 µM].
As to `Cc1ccc2ccccc2n1`, the outcome in [1], in assay [2], in assay [4], in assay [5], in assay [7] and in assay [8] was inactive. In addition, the Potency entry in assay [3], in assay [6] and in assay [9] was “inactive” each time.
Turning to `O=S(=O)(O)c1ccc(Cl)cc1`, the outcome in assay [1], in assay [2], in assay [4], in assay [5], in assay [7] and in assay [8] was inactive. Moreover, the Potency entry in assay [3], in [6] and in assay [9] was “inactive” in each case.
Consider `CC(C)(C)C(=O)NCCCC(=O)O`, for which the molecule was called inactive in assay [1], in assay [2], in assay [4], in assay [5], in assay [7] and in assay [8]. Besides, the Potency result in assay [3], in assay [6] and in assay [9] was “inactive” in each case. The max activation in assay [10] was -1.4%.
For the molecule `N#CC1(N)CCCCC1`, the call in assay [1], in assay [2], in [4], in assay [5], in [7] and in assay [8] was inactive. In addition, the Potency result in assay [3], in assay [6] and in assay [9] was “inactive” each time.
As to `N[C@H]1C(O)O[C@H](CO)[C@@H](O)[C@@H]1O` (some centres undefined), the molecule was called inactive in assay [1], in [2], in assay [4], in assay [5], in [7] and in [8]. The Potency result in [3], in [6] and in assay [9] was “inactive” in each case. For the same molecule, the max activation in [10] was 3.63%.
In the case of `Cc1cc(C)c(N)c(Cl)c1`, the molecule was classed as inactive in assay [1], in assay [2], in [4], in assay [5], in assay [7] and in assay [8]. The Potency result in assay [3], in [6] and in [9] was “inactive” each time.
For the molecule `CC(=O)SC[C@@H](C)C(=O)N1CCC[C@H]1C(=O)N[C@@H](Cc1ccccc1)C(=O)O`, the call in assay [1], in assay [2], in assay [4], in assay [5], in assay [7] and in assay [8] was inactive. In addition, the Potency entry in assay [3], in assay [6] and in [9] was “inactive” in each case.
Regarding `O=C1c2ccccc2C(=O)N1CO`, the call in assay [1], in assay [2], in assay [4], in assay [5], in assay [7] and in assay [8] was inactive. Moreover, the Potency result in [3], in [6] and in [9] was “inactive” each time.
As for `C[Si](C)(C)O[Si](O)(O)O`, the molecule was called inactive in assay [1], in assay [2], in assay [4], in assay [5], in [7] and in assay [8]. For the same molecule, the Potency entry in assay [3], in assay [6] and in assay [9] was “inactive” in each case.
For `CCCC(=O)CC`, the molecule was classed as inactive in assay [1], in assay [2], in [4], in assay [5], in assay [7] and in [8]. In addition, the Potency result in [3], in assay [6] and in [9] was “inactive” throughout.
With `COc1cc(OC)cc(OC)c1`, the outcome in assay [1], in assay [2], in assay [4], in assay [5], in [7] and in assay [8] was inactive. In addition, the Potency entry in [3], in assay [6] and in assay [9] was “inactive” in each case. In addition, the max activation in assay [10] was -1.98%.
Turning to `CC1=C(O)C(=O)CO1`, the molecule was classed as inactive in [1], in assay [2], in assay [4], in assay [5], in assay [7] and in assay [8]. Besides, the Potency result in [3], in [6] and in assay [9] was “inactive” throughout.
Regarding `CCc1ncc(C)[nH]1`, the molecule was called inactive in assay [1], in assay [2], in assay [4], in [5], in assay [7] and in assay [8]. Moreover, the Potency entry in assay [3], in assay [6] and in assay [9] was “inactive” each time.
With `CC(=O)OC1CCC(C(C)(C)C)CC1` (centres undefined), the outcome in [1], in [2], in [4], in assay [5], in [7] and in assay [8] was inactive. For the same molecule, the Potency result in [3], in [6] and in assay [9] was “inactive” in each case.
For the molecule `COC(=O)/C=C(\C)CCC=C(C)C`, the molecule was classed as inactive in assay [1], in assay [2], in assay [4], in assay [5], in assay [7] and in [8]. Also, the Potency entry in assay [3] and in [6] was “inactive” each time. For the same molecule, in assay [9], the Potency is 61.1 µM (active).
On to `CCCCC(O)/C=C(C)/C=C/C=C/C(=O)N1CCCC1=O` (centres undefined), for which the result in [1], in assay [2], in assay [4], in [5], in assay [7] and in [8] was inactive. Further, the Potency entry in assay [3], in [6] and in assay [9] was “inactive” in each case.
Consider `Cc1cc(O)c(Cl)cc1C`, for which the molecule was classed as inactive in assay [1], in [2], in [4], in assay [5], in assay [7] and in [8]. Moreover, the Potency entry in assay [3], in assay [6] and in assay [9] was “inactive” in each case.
`CCCCCCCCCCCCCCCC(=O)OC`: the values for the activation in [1], in [3] and in assay [9] were 0.447% [at 15.8 µM], 1.74% [at 11.8 µM] and 4.26% [at 19 µM], respectively. The activity, negative = inhibition in [2] is 0.477% [at 10.5 µM]. Besides, the activity change, negative = cytotoxicity in assay [4] is 0.375% [at 19 µM]; in assay [6] it was 3.95% [at 19 µM]; in assay [8] it was -1.7% [at 19 µM]. For the same molecule, the caspase activation in assay [5] was 1.29% [at 19 µM]. In addition, the caspase-3/7 activation in assay [7] is 1.1% [at 19 µM].
